High-throughput results deposited in PubChem by National Center for Advancing Translational Sciences (NCATS).
NPSR antag: blocks cAMP signaling of the human neuropeptide S receptor. Q6W5P4. CHO-NPSR cells, cAMP TR-FRET, antagonist mode. Potency, µM (titrated, usually from 38.3 µM), for inactives: at the top dose activity change, negative = inhibition, usual class: inhibitors. 1% of 220,000 active; note: potency is the fitted concentration of half-maximal effect; nearly all actives have a fitted effect of over 50% in size
ALDH1A1 inh: inhibitors of human aldehyde dehydrogenase 1A1 | P00352 | Purified ALDH1A1, NADH fluorescence, propionaldehyde substrate | Potency, µM (titrated, usually from 75.3 µM), inactives show top-dose activity, negative = inhibition, most hits filed as inhibitors | 7.3% of 220,000 active; active = well fitted inhibition curve with a large enough effect, not every such curve was filed as active; inconclusive = small, poorly fitted or top-dose-only effect, or another doubt; inactive = no such curve, though single readings can be large or run the other way;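 note: potency is the fitted concentration of half-maximal effect; plate controls were no enzyme wells and a reference inhibitor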
Target sequence (P00352 whole entry, looked up): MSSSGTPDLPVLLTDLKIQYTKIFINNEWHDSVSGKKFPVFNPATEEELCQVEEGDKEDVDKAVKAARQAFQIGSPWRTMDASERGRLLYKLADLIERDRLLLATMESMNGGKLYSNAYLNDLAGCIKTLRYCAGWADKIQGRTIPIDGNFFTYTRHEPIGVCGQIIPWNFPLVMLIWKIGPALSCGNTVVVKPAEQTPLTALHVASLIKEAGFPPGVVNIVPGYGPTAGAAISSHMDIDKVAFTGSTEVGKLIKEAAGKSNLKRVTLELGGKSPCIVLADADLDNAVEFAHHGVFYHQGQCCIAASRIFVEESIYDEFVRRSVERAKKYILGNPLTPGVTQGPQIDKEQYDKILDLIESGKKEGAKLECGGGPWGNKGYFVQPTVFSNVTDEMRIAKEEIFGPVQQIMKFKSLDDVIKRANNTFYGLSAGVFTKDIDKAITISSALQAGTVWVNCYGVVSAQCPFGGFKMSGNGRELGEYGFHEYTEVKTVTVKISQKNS
HPGD inh: HPGD (human) dehydrogenase inhibition; P15428; purified HPGD, NADH fluorescence kinetic, PGE2 substrate; Potency, µM, for the others: at the top dose activity change, negative = inhibition, usual class: inhibitors; 4.3% of 150,000 active; active = well fitted inhibition curve with a large enough effect, not every such curve was filed as active; inconclusive = small, poorly fitted or top-dose-only effect, or another doubt; inactive = no such curve, though single readings can be large or run the other way; note: potency is the fitted concentration of half-maximal effect
Target sequence (P15428 whole entry, looked up): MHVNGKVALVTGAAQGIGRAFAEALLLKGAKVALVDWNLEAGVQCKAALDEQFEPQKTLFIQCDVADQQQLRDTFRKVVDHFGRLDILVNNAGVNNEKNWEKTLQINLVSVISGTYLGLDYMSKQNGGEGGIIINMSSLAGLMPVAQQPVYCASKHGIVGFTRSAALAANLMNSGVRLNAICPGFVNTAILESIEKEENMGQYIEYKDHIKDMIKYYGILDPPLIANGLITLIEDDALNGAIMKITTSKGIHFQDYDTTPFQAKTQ
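20 nM HPGD preincubated 15 min at room temperature with compound in 50 mM Tris-HCl pH 8, 0.01% Tween 20. Started with 1 mM NAD+ and 30 uM prostaglandin E2; NADH fluorescence (360/450 nm) read 5 times over 30-s intervals, last minus first.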
IMPase inh: membrane-permeable compound that blocks inositol monophosphatase; inhibition (IP1 accumulation), % at 46.1 µM; 120,000 tested, under 10 active; CHO-M1 cells, IP1 accumulation, HTRF TR-FRET ratio; AID 901; active = well fitted curve in the direction sought with a large enough effect in the signal ratio, not every such curve was filed as active; inconclusive = small, poorly fitted or top-dose-only effect, or a change in a side signal; inactive = no such curve, though single readings can be large or run the other way; the % refers to the signal ratio;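 note: cells stimulated with carbachol in lithium chloride buffer; plate controls were DMSO basal wells for no effect and reference inhibitor wells for full effect; higher means more IMPase inhibition seen as more IP1 and lower FRET ratio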
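CHO-M1, 2000 cells/well, cultured 16–30 h; cpd up to 46 uM; carbachol (50 uM solution, stimulation buffer w/ 50 mM LiCl, pH 7.4), 30 min 37C; IP-One TR-FRET, 10 min RT; Ex 320/Em 665, 620; Hill-fit AC50.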
IMPase Li inh: membrane-permeable IMPase blocker, potentiated with lithium; CHO-M1 cells, IP1 TR-FRET (IP-One), carbachol + lithium; Potency, µM (doses to about 59.4 µM), for the others: at the highest dose activity, negative = IMPase inhibition, usual class: inhibitors; 0.35% of 210,000 active; AID 1457;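 note: IP1 builds up when IMPase is blocked and the TR-FRET signal falls; potency is the fitted concentration of half-maximal effect; plate controls were basal vehicle for no effect and high inhibitor control for full effect; nearly all actives have a fitted effect of over 50% in size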
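Lithium-sensitised IP1 accumulation assay; M1-expressing CHO cells treated 30 min at 37C with compound. Competitive antibody detection by time-resolved FRET followed a 10 min room-temperature lysis step.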
PNC inhibitor: perinucleolar compartment assembly inhibition | 3.1% of 140,000 active | AID 2417 | activity change (PNC), negative = inhibition, % at 10 µM | PC3M PTB-GFP, PNC prevalence imaging, 16 h; active compounds read low;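 active = readout at or below -70, meaning at least 70% loss of cells showing the perinucleolar compartment, a nuclear body marking cancer cells; inconclusive = readout between -30 and a set limit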;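 note: plate controls were DMSO wells for no effect and camptothecin positive control wells for full effect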
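Compounds are pinned in duplicate onto adhered PC3M cells stably expressing GFP-tagged PTB and incubated 16 h at 37 C. Cells are then fixed, nuclei stained with Hoechst, and PNC-positive cells counted.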
An asterisk follows results filed as active; ? = inconclusive; · = no result given; [ ] = dose if it differs, or a comment. Hits are enriched below; roughly 11% of the tested compounds scored in any of these assays. Unless noted, calls come from the whole dose curve; as a rule, active = well fitted curve in the direction sought with a large enough effect; inconclusive = small, poorly fitted or top-dose-only effect, or another doubt; inactive = no such curve, though single readings can be large; an effect the other way counts as inactive or inconclusive. Unless noted, % is set by controls: 0 for no effect and ±100 for the full control effect.

SMILES | NPSR antag | ALDH1A1 inh | HPGD inh | IMPase inh | IMPase Li inh | PNC inhibitor
CCc1ccccc1NC(=O)CN(C)C(=O)Cn1ncc(Cl)c(Cl)c1=O | -26% | 0% | -4% | -10 | -7% | -28
CCCc1cc(=O)[nH]c(SCc2ccccc2Cl)n1 | 3%[46.1 µM] | 9% | 14µM* | 5 | 11%[38.3 µM] | 18
CC(C)(C)C(=O)[C@@H]1[C@@H]2C(=O)N(C3CCCCC3)C(=O)[C@@H]2[C@H]2c3ccccc3C=CN12 | 1%[46.1 µM] | 20µM* | ? | -3 | 32%[38.3 µM] | ?
Cc1ccccc1C1C(C#N)=C2N=C(N)c3c(sc4c3CCCCC4)N2C2=C1C(=O)CC(C)(C)C2 (stereo not drawn) | ? | 7.1µM* | -5% | 5 | -13%[38.3 µM] | 87
CN(C)c1ccc(/C=N/N=C2/NC(=O)/C(=C/c3ccc([N+](=O)[O-])cc3)S2)cc1 | -9%[46.1 µM] | 25µM* | -25% | 7 | 11%[38.3 µM] | -9
COc1cc(C2=NOC(C(=O)N3CCCc4ccccc43)C2)cc(OC)c1OC (stereo not drawn) | -25%[46.1 µM] | ? | -15% | 3 | 14%[38.3 µM] | ?
O=C1CSC(=Nc2cc(Cl)ccc2Cl)N1 | 1%[46.1 µM] | 1% | 10µM* | -6 | 14%[38.3 µM] | -17
C=CCOC(=O)NC(c1ccc(F)c(F)c1)C(C(=O)CCl)C(=O)OC (stereo not drawn) | · | 10µM* | -22% | · | 18% | ·
Cc1cc2cc3c(cc2nc1SCC(=O)O)CCC3 | 58% | 4% | · | · | 3.5µM* | ·
c1ccc(-n2nnc3c(N4CCOCC4)ncnc32)cc1 | -16%[46.1 µM] | ? | 28µM* | 0 | -9%[38.3 µM] | -21
Cc1ccc2c(c1)NC(=O)C(CC(=O)NCc1ccc(F)cc1)O2 (stereo not drawn) | -10%[46.1 µM] | 11% | -9% | 9 | 2%[38.3 µM] | 15
O=C(CSc1nnc(-c2ccccc2)n1-c1ccc(Cl)cc1)NNC(=S)Nc1ccccc1 | -10% | 16µM* | -18% | 2 | 12% | 18
O=C(COC(=O)c1cccc(NC(=O)c2ccc(Br)cc2)c1)c1ccc(Cl)cc1 | · | · | · | 0 | · | ·
CC1Cc2ccccc2N1C(=O)COC(=O)C1(c2ccccc2F)CCCC1 (stereo not drawn) | -20%[46.1 µM] | -2% | -3% | 4 | 7% | -90*
Cc1cc(=O)oc2cc(OCC(=O)NCCc3nc4ccccc4[nH]3)ccc12 | 0%[46.1 µM] | ? | ? | 8 | -11%[38.3 µM] | -87*
CSc1ccc(C(=O)C2CCCN(S(=O)(=O)c3c(C)noc3C)C2)cc1 (stereo not drawn) | -15% | -7% | · | · | 24% | ·
O=C(NCc1ccco1)c1ccc(S(=O)(=O)N2CCCc3ccccc32)cc1 | ? | 14µM* | -26% | 10 | 51%[38.3 µM] | -20
O=C(CCCc1nc2ccccc2s1)NCc1ccccc1F | 0% | ? | 32µM* | · | -1% | 3
Cc1ccsc1C(=O)OCC(=O)NCc1ccc2c(c1)OCO2 | -4%[46.1 µM] | -3% | 13µM* | 8 | -2%[38.3 µM] | 4
Cc1ccc(S(=O)(=O)N2CCC(C)CC2)cc1[N+](=O)[O-] | -12% | ? | · | · | 14% | ·
O=C(Cn1cnc2cc([N+](=O)[O-])ccc2c1=O)NCCc1ccc(F)cc1 | -5% | 32µM* | · | · | 6% | ·
CCOC(=O)C1(CC)NC(c2ccco2)C2C(=O)N(c3ccc(C)cc3)C(=O)C21 (stereo not drawn) | -27%[7.67 µM] | 14µM* | -13% | 4 | -27%[38.3 µM] | -11
CCC(C)C(=O)Nc1c2c(nc3c1CCC3)CCCC2 (stereo not drawn) | -12%[46.1 µM] | 4% | 1% | 8 | -3%[38.3 µM] | 2
CCOc1ccc(NC(=O)CCS(=O)(=O)c2ccc3c(c2)CCCN3C(C)=O)cc1 | ? | 19µM* | -5% | 4 | 24%[38.3 µM] | -13
Cc1ccc(N2CC(O)(c3cccs3)[N+]3=C2CCCC3)cc1 (stereo not drawn) | 11% | 7% | · | · | 4% | ·
SMILES | NPSR antag | ALDH1A1 inh | HPGD inh | IMPase inh | IMPase Li inh | PNC inhibitor
COc1ccc(C(=O)On2c(-c3ccc(Br)cc3)nc3ccccc3c2=O)cc1 | ? | ? | -11% | · | 13% | -6
Cc1ccc(N2CCN(C(=O)CN3C(=O)c4ccccc4C3=O)CC2)cc1 | -7%[46.1 µM] | -5% | -4% | 1 | 19%[38.3 µM] | ?
O=C(COC(=O)Cc1c(Cl)cccc1Cl)NCCC1=CCCCC1 | -19% | -6% | 13µM* | 13 | -7% | 26
COc1ccc(/C=C/C(=O)NCC2COc3ccccc3O2)cc1OC (stereo not drawn) | 30% | ? | · | · | 24% | ·
COc1ccc2cc(CN(Cc3cccs3)Cc3nnnn3Cc3ccccc3)c(=O)[nH]c2c1 | ? | 2µM* | -27% | -12 | 7% | 25
CCOCC(=O)Nc1cc([N+](=O)[O-])ccc1OC | -13% | 22µM* | · | · | -1% | ·
CC(C(=O)N1CCCCC1)n1sc2ccccc2c1=O (stereo not drawn) | -10%[46.1 µM] | 3% | 3.5µM* | ? | -1% | 33
CCCCN1C(C)=CC(=C2C(=O)c3ccccc3C2=O)C=C1C | -38% | 14µM* | · | · | 12% | ·
O=C1CCC(=O)N1OCCOc1ccccc1 | 15% | -6% | · | · | 5% | ·
CCOC(=O)c1ccc(NC(=O)CN2C(=O)C(C)SC(C)C2=O)cc1 (stereo not drawn) | -10%[46.1 µM] | 1% | -8% | 18 | -2% | -20
Cc1nn2c(-c3cccc(NC(=O)c4ccco4)c3)nnc2c2ccccc12 | -27%[46.1 µM] | -16% | -27% | 9 | 4%[38.3 µM] | 40
C=CCOC(=O)C1=C[C@@H](c2cn(C(C)=O)c3ccccc23)C[C@@H](OCCCCO)O1 | 21% | ? | · | · | -1% | ·
Cc1ccc(C)c(N2CCN(C(=O)CCCn3c(=S)[nH]c4cc5c(cc4c3=O)OCO5)CC2)c1 | -19%[46.1 µM] | 11% | -22% | 0 | 14%[38.3 µM] | 1
CN(C)C(=O)Nc1ccc(F)cc1F | -19%[46.1 µM] | 10% | -6% | 2 | -13%[38.3 µM] | 43
O=C(CSc1nnc(CNC(=O)C23CC4CC(CC(C4)C2)C3)n1-c1ccc(F)cc1)Nc1ccc(F)cc1 | 2% | 10% | -6% | 2 | 4% | -3
CCOC(=O)/C=C/C(=O)Nc1ccc(S(=O)(=O)N(C)c2ccccc2)cc1 | -6% | 25µM* | · | · | 9% | ·
O=C(Nc1cccc(Cl)c1N1CCOCC1)c1ccc([N+](=O)[O-])o1 | 6% | · | · | · | · | ·
O=C(c1cc(-c2ccc(Cl)c(Cl)c2)on1)N1CCCC1 | 5%[46.1 µM] | 13% | -10% | -3 | 63%[38.3 µM] | 10
Cc1ccc2cc(C(c3nnnn3Cc3ccccc3)N3CCc4ccccc43)c(=O)[nH]c2c1C (stereo not drawn) | 6%[46.1 µM] | ? | -9% | 0 | 30%[38.3 µM] | 7
